GCN5L2 inh: qHTS Assay for Inhibitors of GCN5L2; AID 504327, 2011; GCN5L2 HAT assay, ThioGlo1 CoA-SH fluorescence; Potency, µM (titrated, usually from 58.9 µM), inactives show at the highest dose activity change, negative = inhibition, hits mostly inhibitors; 390,000 compounds, 0.21% hits; Histone acetyltransferase KAT2A (Homo sapiens), Q92830
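Fluorescence readout, Ex340nm/Em540nm: ThioGlo1 (50uM final) reacts with free CoA thiol released as 20nM GCN5L2 acetylates H3(1-25) peptide (75uM) using acetyl-CoA (70uM). Compound and enzyme sat 15 min beforehand; 20 min room-temperature reaction.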
TDP1 cell CPT: qHTS for Inhibitors of human tyrosyl-DNA phosphodiesterase 1 (TDP1): qHTS in cells in presence of CPT. chicken DT40 Tdp1-/-;hTDP1 cells + 20 nM CPT, ATP luminescence, 48 h. Potency, µM (doses to about 46.2 µM), for inactives: top-dose activity change, negative = growth inhibition, actives largely listed as inhibitors. 420,000 compounds, 12% hits. AID 686979, 2013; note: nearly all actives have a fitted effect of over 55% in size
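Cell growth measured by CellTiter-Glo luminescence after a minimum 48 h, 37 C compound exposure with 20 nM CPT in Tdp1-knockout DT40 cells stably expressing hTDP1, seeded 400/well; qHTS titration format.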
DT40 TDP1 no CPT: qHTS for Inhibitors of human tyrosyl-DNA phosphodiesterase 1 (TDP1): qHTS in cells in absence of CPT | DT40 Tdp1-/- hTDP1 cells, no CPT, ATP luminescence, 48 h | Potency, µM (top dose mostly 46.2 µM), inactives show at the highest dose activity change, negative = growth inhibition, usual class: inhibitors | 420,000 compounds, 15% hits | AID 686978, 2013; note: nearly all actives have a fitted effect of over 55% in size
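Stably hTDP1-transfected Tdp1-null chicken DT40 cells were treated with library compounds minus camptothecin and grown for at least 48 hr at 37 °C, after which cellular ATP was quantified by luminescence.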
PLK1 PBD inh: qHTS for Inhibitors of PLK1-PDB (polo-like kinase 1 - polo-box domain): Primary Screen; Serine/threonine-protein kinase PLK1 (Homo sapiens), P53350; Plk1 PBD binding of FITC phosphopeptide, fluorescence polarization; AID 720504, 2013; Potency, µM, for inactives: max response, negative = inhibition, usual class: inhibitors; 360,000 compounds, 2.8% hits; note: series mostly up to about 57 µM; nearly all actives have a fitted effect of over 65% in size
TDP1 inh: qHTS Assay for Inhibitors of Tyrosyl-DNA Phosphodiesterase (TDP1). Potency, µM (highest dose often 130 µM), without a hit: top-dose activity change, negative = inhibition, most hits filed as inhibitors. 350,000 compounds, 0.28% hits. recombinant TDP1, AlphaScreen DNA substrate cleavage. AID 485290, 2010. Tyrosyl-DNA phosphodiesterase 1 (Homo sapiens), Q9NUW8; note: nearly all actives have a fitted effect of over 40% in size
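Tdp1 1 nM final; 15 min RT w/ cpd; substrate 15 nM, 5 min; beads 10 ug/ml, 10 min; AlphaScreen read. Neg ctrl: no enzyme.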
VDR inh: Inhibitors of the vitamin D receptor (VDR): qHTS. Vitamin D3 receptor (Homo sapiens), P11473. VDR-SRC2-3 peptide fluorescence polarization, 2 h. Potency, µM, for inactives: max response, negative = inhibition, actives largely listed as inhibitors. 400,000 compounds, 0.93% hits. AID 504847, 2011
Target sequence (P11473 whole entry, looked up): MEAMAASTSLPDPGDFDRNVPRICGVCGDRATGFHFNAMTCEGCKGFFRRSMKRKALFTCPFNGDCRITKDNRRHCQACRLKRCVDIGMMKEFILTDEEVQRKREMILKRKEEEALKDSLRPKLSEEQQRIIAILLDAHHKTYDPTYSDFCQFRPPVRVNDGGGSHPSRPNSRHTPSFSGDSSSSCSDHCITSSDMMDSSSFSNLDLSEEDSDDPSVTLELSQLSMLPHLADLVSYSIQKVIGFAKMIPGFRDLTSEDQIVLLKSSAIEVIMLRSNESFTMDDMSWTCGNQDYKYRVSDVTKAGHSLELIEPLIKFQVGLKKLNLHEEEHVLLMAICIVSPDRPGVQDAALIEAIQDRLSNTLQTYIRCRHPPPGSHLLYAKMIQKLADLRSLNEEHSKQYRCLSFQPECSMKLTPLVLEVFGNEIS
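Measured by FP: displacement of SRC2-3 coactivator peptide from VDR by library compounds, following a two-hour ambient incubation.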
An asterisk follows results filed as active; [ ] = another dose, or the depositor's remark. Rows were chosen to be rich in hits. Some 18% of all compounds tested hit in one or more screens of this group. Calls come from the whole dose curve; as a rule, active = well fitted curve in the direction sought with a large enough effect; inconclusive = small, poorly fitted or top-dose-only effect, or another doubt; inactive = no such curve, though single readings can be large; an effect the other way counts as inactive or inconclusive. % is set by controls: 0 for no effect and ±100 for the full control effect; potency is the fitted concentration of half-maximal effect.

How did Cc1ccc(Cl)cc1-n1ncc2c(N3CCN(Cc4ccccc4)CC3)ncnc21 do in these assays?
GCN5L2 inh: -18%; TDP1 cell CPT: 2.6µM*; DT40 TDP1 no CPT: 2.3µM*; TDP1 inh: 3%; VDR inh: -10%

What do the screens show for `Cc1ccc2scc(CN3CCCC3)c2c1`?
TDP1 cell CPT: 0%; DT40 TDP1 no CPT: -20%; PLK1 PBD inh: -3%; VDR inh: -9%

Results for COc1cc(C2C(C(=O)Nc3ccccc3)=C(C)Nc3nc(SCC(=O)c4ccc(C)cc4)nn32)ccc1O (centres undefined) ?
GCN5L2 inh: -5%; TDP1 cell CPT: 0%; DT40 TDP1 no CPT: -5%; TDP1 inh: 1%; VDR inh: 24%

What do the screens show for `Clc1cccc(Cc2c(C3CCCCC3)nc3c4ccccc4ccn23)c1`?
TDP1 cell CPT: inconclusive; DT40 TDP1 no CPT: 16µM*; PLK1 PBD inh: -1%

Results for Cc1ccc(CNC(=O)c2ccc(Cn3c(=O)c4ccccc4n(CC(=O)Nc4c(C)cc(C)cc4C)c3=O)cc2)cc1 ?
GCN5L2 inh: -10%; TDP1 cell CPT: 6.5µM*; DT40 TDP1 no CPT: 4.6µM*; TDP1 inh: 0%; VDR inh: -20%

How did Cc1cc2c(cc1C)NC(CC(=O)Nc1ccccc1)C(=O)N2 (centres undefined) do in these assays?
GCN5L2 inh: -1%; TDP1 cell CPT: 16µM*; DT40 TDP1 no CPT: 26µM*; VDR inh: 3%

How did CCCCN(CC)Cc1ccc(CNC(=O)Nc2ccc(F)cc2)o1 do in these assays?
GCN5L2 inh: -15%; TDP1 cell CPT: 4.5µM*; DT40 TDP1 no CPT: 5.6µM*; PLK1 PBD inh: -2%; TDP1 inh: 4%; VDR inh: 14%

How did CCNC(=O)C1CCCN(C(=O)c2cnc3ccccc3n2)CC1 (centres undefined) do in these assays?
TDP1 cell CPT: 12%; DT40 TDP1 no CPT: -7%; PLK1 PBD inh: -2%

How did Cc1csc(NC(=O)Nc2cccc(Cl)c2)n1 do in these assays?
GCN5L2 inh: 2%; TDP1 cell CPT: inconclusive; DT40 TDP1 no CPT: 23µM*; PLK1 PBD inh: -7%; TDP1 inh: 5%; VDR inh: 14%

Results for COc1ccc(OC)c(/C=N/NC(=O)c2cc3c(OC)cccc3[nH]2)c1 ?
GCN5L2 inh: inconclusive; TDP1 cell CPT: -22%; DT40 TDP1 no CPT: inconclusive; PLK1 PBD inh: -2%; VDR inh: 7%

What do the screens show for `Cc1nc2nc(SCC(=O)NCCc3ccc(Cl)cc3)nn2c(C)c1Cc1ccccc1`?
GCN5L2 inh: -7%; TDP1 cell CPT: inconclusive; DT40 TDP1 no CPT: inconclusive; TDP1 inh: 6%; VDR inh: 17%

Results for Cc1ccccc1CNC(=O)Cc1csc2ccccc12 ?
GCN5L2 inh: -7%; TDP1 cell CPT: inconclusive; DT40 TDP1 no CPT: inconclusive; TDP1 inh: 3%; VDR inh: 13%

What do the screens show for `C#CCOCCOCCOCCNc1nc(N2CCOCC2)nc(N2CCN(C(=O)CCCCCCCCCCNC(=O)Cn3cc(CCCCCN)nn3)CC2)n1`?
GCN5L2 inh: -8%; TDP1 cell CPT: 1%; DT40 TDP1 no CPT: -17%; PLK1 PBD inh: -17%; TDP1 inh: -2%; VDR inh: -9%

How did CCC(CC)NCc1ccc(OC)cc1OC do in these assays?
GCN5L2 inh: -1%; TDP1 cell CPT: -1%; DT40 TDP1 no CPT: -13%; PLK1 PBD inh: -4%; TDP1 inh: 1%; VDR inh: 3%

How did COc1ccccc1COn1c(=O)c(-c2ccco2)[n+]([O-])c2ccccc21 do in these assays?
GCN5L2 inh: -9%; TDP1 cell CPT: 15µM*; DT40 TDP1 no CPT: 18µM*; PLK1 PBD inh: inconclusive; VDR inh: -1%

Results for COc1ccc(-c2noc(CCC(=O)NCc3cc(Br)ccc3OC)n2)cc1 ?
TDP1 cell CPT: inconclusive; DT40 TDP1 no CPT: 18µM*; PLK1 PBD inh: -5%; TDP1 inh: 2%; VDR inh: 10%

Results for COc1cc(OC)cc(C(=O)Oc2ccc(/C=N/Nc3nc4ccccc4s3)cc2OC)c1 ?
GCN5L2 inh: -5%; TDP1 cell CPT: inconclusive; DT40 TDP1 no CPT: inconclusive; PLK1 PBD inh: -6%; TDP1 inh: 5%; VDR inh: 2%

How did Cc1ccc(C)n1-c1sccc1C(=O)O do in these assays?
GCN5L2 inh: inconclusive; TDP1 cell CPT: -8%; DT40 TDP1 no CPT: -10%; PLK1 PBD inh: 3.8µM*; VDR inh: 31%

What do the screens show for `O=C(OCc1ccccc1)N1CCC2CC1c1cc(NCCc3ccccc3)ccc12` (centres undefined)?
TDP1 cell CPT: inconclusive; DT40 TDP1 no CPT: inconclusive; PLK1 PBD inh: 2%; VDR inh: -6%

How did C=CCN1C(=O)C(=O)N(CC(=O)NCC(=O)Nc2ccc(F)c(F)c2F)C1=O do in these assays?
GCN5L2 inh: -2%; TDP1 cell CPT: -2%; DT40 TDP1 no CPT: -15%; PLK1 PBD inh: -18%; TDP1 inh: -1%; VDR inh: -21%

What do the screens show for `C[C@H](CO)N1C[C@H](C)[C@H](CN(C)C(=O)CC2CC2)Oc2cc(Br)ccc2S1(=O)=O`?
TDP1 cell CPT: -6%; DT40 TDP1 no CPT: -8%; PLK1 PBD inh: -1%

Results for Cn1nccc1C(=O)NC1CCN(Cc2ccccc2)CC1 ?
GCN5L2 inh: -6%; TDP1 cell CPT: 14%; DT40 TDP1 no CPT: 1%; PLK1 PBD inh: 6%; TDP1 inh: 1%; VDR inh: -19%

Results for COc1ccccc1COc1cccn2c(N(C)C(=O)CCC3CCCC3)c(C)nc12 ?
TDP1 cell CPT: 18µM*; DT40 TDP1 no CPT: 15µM*; PLK1 PBD inh: -4%

Results for S=C(NCCCCN(Cc1ccc(Cl)cc1)c1ccc(Br)cn1)NCCCc1cnc[nH]1 ?
TDP1 cell CPT: 7.1µM*; DT40 TDP1 no CPT: -93%; VDR inh: -11%

Source: PubChem BioAssay (National Center for Advancing Translational Sciences (NCATS))
